Compounds with a hit are over-represented: about 1.3% of the library has one in this group of screens.
PKA-R1A activ: PKA-R1A complex activation; P00514+P68181; PKA-R1A dissociation, Cy5-IP20 fluorescence polarization; scaled: DMSO 0%, 113 µM cGMP 100%; activation, % at 11.4 µM; 340,000 tested, 0.083% active; AID 504707;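 active means percent activation above the mean of all tested compounds plus 3 SD, cut at about 19% in these data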;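 further: higher means more PKAc released from R1A so a rise in polarization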
PKA-R2B activ: activators of human PKA-R2B complex | P22694+P31323 | PKA-R2B holoenzyme dissociation, Cy5-IP20 fluorescence polarization; R2B truncated from residue 108, S112A mutant; 0% DMSO only, 100% 113 µM cGMP | activation, % at 11.4 µM | 340,000 tested, 0.079% active;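 active means activation above a cutoff set at the mean over all compounds plus 3 SD, cut at about 18% in these data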;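 further: higher means more holoenzyme dissociation and a rise in polarization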
Rpn11 block: inhibitors of human proteasome Rpn11 | human 26S proteasome, Ub4-pepOG fluorescence polarization; 20S core pre-blocked with epoxomicin | 360,000 tested, 0.59% active | O00487 | calls only at 20 µM;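 active means inhibition at 20 µM, scaled to each plate's controls, above about 33%, limit read from the data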
Neddylation inh: blocks human cullin neddylation; inhibition, % at 25 µM; 360,000 tested, 0.58% active; P61081+Q13564; TR-FRET cullin neddylation, biochemical; in the data active means inhibition above about 36%
Target sequence (P61081 whole entry, looked up): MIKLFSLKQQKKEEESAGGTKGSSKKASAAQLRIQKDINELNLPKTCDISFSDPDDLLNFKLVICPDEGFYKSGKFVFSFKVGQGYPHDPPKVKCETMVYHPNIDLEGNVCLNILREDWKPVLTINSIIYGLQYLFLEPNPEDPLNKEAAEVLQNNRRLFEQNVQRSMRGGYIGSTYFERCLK
Target sequence (Q13564 whole entry, looked up): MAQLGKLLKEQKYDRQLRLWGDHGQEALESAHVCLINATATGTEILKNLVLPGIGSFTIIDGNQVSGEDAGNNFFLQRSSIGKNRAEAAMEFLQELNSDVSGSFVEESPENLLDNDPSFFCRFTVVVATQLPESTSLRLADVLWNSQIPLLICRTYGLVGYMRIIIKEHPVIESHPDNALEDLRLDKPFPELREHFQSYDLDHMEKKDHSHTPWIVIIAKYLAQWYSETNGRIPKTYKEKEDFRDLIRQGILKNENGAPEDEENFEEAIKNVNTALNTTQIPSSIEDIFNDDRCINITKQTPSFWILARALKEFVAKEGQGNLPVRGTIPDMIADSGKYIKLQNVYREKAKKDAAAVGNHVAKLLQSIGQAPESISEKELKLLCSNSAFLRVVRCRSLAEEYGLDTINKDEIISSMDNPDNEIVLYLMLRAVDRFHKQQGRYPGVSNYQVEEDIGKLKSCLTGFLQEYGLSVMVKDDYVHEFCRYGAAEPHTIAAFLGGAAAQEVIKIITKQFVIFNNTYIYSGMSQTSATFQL
Neddyl inh conf: cullin neddylation inhibition, confirmation | shares compounds with Neddylation inh | TR-FRET cullin neddylation biochemical assay | 1,800 tested, 13% active | calls only at 25 µM | AID 652217; in the data active means inhibition above about 40%;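 further: neddylation substrate is the cullin 1 ring ligase complex with SKP2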
Starred values were filed as active, the others as inactive; i = inactive; · = no result shown; + = active, no number.

SMILES | PKA-R1A activ | PKA-R2B activ | Rpn11 block | Neddylation inh | Neddyl inh conf
COC(=O)c1ccc(-c2ccc(/C=N/NC(=O)CC3(C)OCCCO3)o2)cc1 | -2 | 2 | i | 41* | i
CCc1nnc(NC(=O)CN2C(=O)/C(=C/c3cc(OC)c(OC)c(OC)c3)SC2=S)s1 | 2 | -4 | i | -11 | ·
Cc1c(C(C)NC(=O)c2cc(COc3cccc4cnccc34)on2)cnn1C (stereo not drawn) | -11 | 5 | i | 56* | +
COc1cc2c(cc1OC)-c1cc(NCc3ccccn3)nc(=O)n1CC2 | -10 | -5 | i | 39* | +
Cc1c(C)c2ccc(OC(C)C(=O)NCCCN3CCOCC3)c(C)c2oc1=O (stereo not drawn) | -1 | 3 | i | 46* | i
O=C(Nc1c(-c2ccc(Cl)cc2)[nH][nH]c1=O)c1ccccc1Cl | · | · | i | 0 | ·
CC(=Nc1ccccc1)c1sc2ccccc2c1O | -10 | -6 | i | 44* | ·
CN(CC(=O)Nc1cccc(F)c1)C(=O)CC1CCCCC1 | -3 | 6 | i | 21 | ·
Cc1ccc(C(=O)NCC(=O)OCC(=O)Nc2ccccc2C#N)s1 | 0 | -8 | i | 5 | ·
c1ccc(Cn2c(SCc3cn4cccnc4n3)nnc2-c2ccco2)cc1 | -6 | 2 | i | 37* | i
COc1ccc(CNC(=O)C/C(C)=N/NC(=O)c2ccc(OC)cc2OC)cc1 | -4 | -1 | i | 2 | ·
COc1cccc(-c2ccc(C#N)c(=O)[nH]2)c1 | -8 | -8 | i | 59* | ·
COc1ccc2oc(C(=O)OC(C)C(=O)NCc3ccccc3)c(C)c2c1 (stereo not drawn) | -5 | 3 | i | 42* | i
CCOC(=O)c1nc2cc3n(c(C)c-2c1C)C(C)C(C)=C3C (stereo not drawn) | -4 | -10 | i | · | ·
CN1CCc2c(sc(NC(=O)c3ccc(S(=O)(=O)N4CCCCCC4)cc3)c2C(N)=O)C1 | -11 | -4 | + | 20 | ·
O=C(CSc1ncccc1C(=O)O)c1ccc2ccccc2c1 | -17 | 6 | i | -21 | ·
CCCS(=O)(=O)NC(=O)C1(C)CCN(C(=O)c2cc(C)nn2C(C)(C)C)C1 (stereo not drawn) | · | · | i | 3 | ·
OCCN1CCN(c2nc3ccccc3nc2-c2ccccc2)CC1 | -6 | 1 | i | 39* | i
CC1CCC(NC(=O)c2nn(C)c3c2CSc2ccccc2-3)CC1 (stereo not drawn) | -3 | -7 | i | 0 | ·
CCCCCNc1nc(N2CCCC2)c2c(c1C#N)CCN(C)C2 | -1 | -9 | i | 44* | i
Cc1cc(S(=O)(=O)N2CCN=C2c2ccccc2)c(Cl)cc1Cl | -4 | 11 | i | 0 | ·
Cc1ccc2oc(-c3ccc(NC(=O)c4ccncc4)cc3O)nc2c1 | 5 | -3 | i | · | ·
OC1CCN(c2c3c(nc4cc(-c5ccc(F)cc5)nn24)CCC3)CC1 | 0 | 3 | i | 45* | i
N[C@@H](Cc1ccc(O)c(O)c1)C(=O)O | -3 | 7 | i | 1 | ·
O=C(N/N=C/c1cccn1-c1ccc(O)cc1)c1cccc2ccccc12 | -9 | 3 | i | 45* | i
SMILES | PKA-R1A activ | PKA-R2B activ | Rpn11 block | Neddylation inh | Neddyl inh conf
Cc1ccc(-c2nc(N/N=C/c3cccnc3)c3ccccc3n2)cc1 | -5 | 1 | i | -22 | ·
S=C(Nc1ccc2nc(-c3ccccn3)c(-c3ccccn3)nc2c1)N1CCCCCC1 | 0 | -12 | i | 19 | ·
COc1cc(C(=O)N/N=C/c2sc(N3CCOCC3)nc2-c2ccccc2)cc(OC)c1OC | 10 | 3 | i | 52* | i
CC1(C)Cc2c(sc(NC(=O)c3ccc4c(c3)OCCO4)c2C(N)=O)C(C)(C)N1 | -12 | 3 | i | 40* | i
Cc1nn(-c2ccccc2)c(C)c1/C=C1\C(=O)N(C)C(=S)N1C | -10 | -11 | i | -26 | ·
Cc1ccc(CN2CCN(Cc3ccc4cc(F)ccc4n3)CC2CCO)o1 (stereo not drawn) | -2 | 6 | i | -5 | ·
CCN(C(=O)CSc1nnc(SC(C)C)s1)C1CCS(=O)(=O)C1 (stereo not drawn) | -5 | 3 | i | -13 | ·
COC(=O)c1cc(OC)c(OC)c(OC)c1N | -1 | -4 | i | 38* | i
COc1ccc2cc3cc(C(=O)NCCCN4CCOCC4)oc3nc2c1 | -1 | -12 | i | · | ·
CCN(CC(=O)NCc1cccs1)C(=O)c1ccc(S(=O)(=O)Nc2ccccc2Cl)cc1 | -6 | -2 | i | 2 | ·
O=C1NC(=S)S/C1=C/c1ccc(N2CCOCC2)o1 | 1 | 9 | · | -90 | ·
COc1ccc(-c2cc(C(=O)N(C)CC(=O)Nc3ccccc3Br)c3ccccc3n2)cc1OC | 0 | -6 | i | 47* | +
CCc1cccc(CC)c1NC(=O)CN1CCc2cc(OC)c(OC)cc2C1 | 0 | 2 | i | -1 | ·
COc1cccc(/C=N/NC(=O)c2cc3c(OC)cccc3[nH]2)c1OC | -12 | -13 | i | 43* | i
Cc1nnc(SCc2cc(=O)oc3cc(O)ccc23)n1Cc1ccccc1 | 2 | -16 | i | 54* | i
O=C(N/N=C/c1ccc(N2CCOCC2)s1)c1ccc(NS(=O)(=O)c2cccs2)cc1 | -3 | -6 | · | 50* | +
COc1cc(C2C(C#N)=C(N)N(c3ccc(F)cc3)C3=C2S(=O)(=O)CC3)ccc1O (stereo not drawn) | -5 | -1 | i | 47* | i
CNC(=O)COC(=O)c1ccc(-c2nc3ccccc3s2)s1 | -6 | 2 | i | 40* | i
O=C(CCN1C(=O)S/C(=C/c2ccccc2)C1=O)Nc1ccc(O)c(C(=O)O)c1 | 7 | -6 | i | 44* | i
CN1CCC(C(=O)N2CCCC(C(=O)c3ccc4c5c(cccc35)CC4)C2)CC1 (stereo not drawn) | 1 | -2 | i | 41* | i
COc1ccccc1N/N=C/c1c(CO)cnc(C)c1O | 13 | -1 | i | 5 | ·
O=C(Nc1nc(-c2ccc(Cl)s2)cs1)c1ccco1 | 0 | -2 | i | -8 | ·
O=C(NC1CCCCC1)c1cc(S(=O)(=O)N2CCCC2)ccc1Cl | -4 | 2 | i | 7 | ·
NC(=S)NNc1ccnc2cc(Cl)ccc12 | 5 | 5 | i | -15 | ·
Cc1cc(C)cc(NC(=O)CCn2cnc3cc(C)c(C)cc32)c1 | 7 | -5 | i | 3 | ·
Cc1cccc(C)c1OCCNC(=O)OCc1ccccc1 | 5 | -7 | i | 0 | ·
O=C(COc1ccccc1F)N1N=C(c2cccs2)CC1c1ccco1 (stereo not drawn) | -15 | -13 | i | 47* | i

Screens from PubChem.
